This is a sample that favours compounds with a hit; in the whole collection about 1.7% have one here.
PfHsp40 yeast – rescue of yeast from PfHsp40 toxicity, primary screen, S. cerevisiae, ATP luminescence. S. cerevisiae expressing PfHsp40, growth rescue. growth rescue, % at 12.5 µM. hit rate 0.68% among 340,000. AID 504582, 2011; in the data active = growth rescue above about 28%, passing the limit was not always enough; inconclusive = no clear call, values can overlap the other calls;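 note: yeast W303a lacking pdr1 and pdr3 grown in galactose medium; growth measured after three days at 30 °C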
Mtb hypoxia rep – PubChem AID 1159583 | M. tuberculosis hypoxia-regulated fluorescent reporter, fluorescence | fluorescence inhibition, % (test concentration not listed) | hit rate 0.1% among 300,000; in the data active = fluorescence inhibition mostly above about 23%, no sharp cut-off; inactive = mostly below about 17%
Sa ugtP lethal – growth inhibition of ugtP-null S. aureus, primary screen, RN4220 ugtP deletion, OD600. AID 1259309, 2017. 16 h. growth inhibition, % (test concentration not listed). hit rate 0.54% among 330,000; in the data active = growth inhibition above about 68%;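 note: plate controls were untreated wells for no effect and antibiotic for full effect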
Sa RN4220 lethal – growth inhibition of S. aureus RN4220, primary screen, OD600. 16 h. inhibition, % (concentration not given with the values). hit rate 0.33% among 330,000; in the data active = inhibition above about 85%;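 note: plate controls were untreated cells for no effect and reference antibiotic for full effect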
CCHF vOTU inh – CCHFV vOTU protease inhibitors, primary screen, biochemical, Pep-AMC substrate, fluorescence; Crimean-Congo hemorrhagic fever virus L polyprotein viral ovarian tumor (vOTU) protease …; inhibition, % at 11.5 µM; hit rate 0.55% among 370,000; in the data active = inhibition above about 30%; note: 0% = vehicle wells with enzyme and 100% = no enzyme wells
Vc quorum ag – inducers of Vibrio cholerae quorum light production without autoinducers, primary screen, BH1578 luxS cqsA deficient, single point | activation, % at 18.7 µM | hit rate 0.16% among 350,000 | V. cholerae BH1578 lux reporter, luminescence, 6 h | AID 588436, 2011; in the data active = activation mostly above about 9.7%, no sharp cut-off; inconclusive = no clear call, values can overlap the other calls; inactive = mostly below about 3.7%
* marks the source's active call; other numbers are inactive results; i = inactive; ? = inconclusive; . = no result given; + = active, no number.

SMILES	PfHsp40 yeast	Mtb hypoxia rep	Sa ugtP lethal	Sa RN4220 lethal	CCHF vOTU inh	Vc quorum ag
O=C(NCCc1ccccc1)c1ccc(CS(=O)Cc2cccc(Cl)c2)o1 (stereo not given)	-1	4	87*	-6	5	0
O=C(CN1C(=O)NC2(CCCCCC2)C1=O)Nc1ccc(Cl)cc1Cl	0	3	-1	1	9	-2
Cc1ccc(/C=C2/Sc3ccccc3N(CC(=O)NCC3CCCO3)C2=O)cc1 (stereo not given)	4	-5	8	3	.	0
CC(=NO)c1cc(C(C)(C)C)c(O)c(C(C)(C)C)c1	.	3	9	-2	.	.
COc1ccc(Cl)cc1C(Nc1cccnc1)c1ccc2cccnc2c1O (stereo not given)	89*	7	7	21	-7	0
Clc1ccc(C[n+]2csc3ccccc32)cc1	0	3	100*	87*	-14	0
CCSC(=S)c1c(C)[nH]n(-c2ccccc2)c1=O	34*	10	73	72	-6	-1
O=C(NCc1ccncc1)c1ccccc1Nc1ccc(SC(F)F)cc1	474*	6	-4	1	11	i
COc1cc(O)oc1C=Nc1ccc(Cl)cc1	0	4	-7	-2	6	26*
O=C(NC1CC1)C1=CC(C2CCCCC2)CC(OCCCCO)O1 (stereo not given)	.	3	3	5	.	.
O=C1NC[C@H](Cc2ccc(O)cc2)N(C[C@@H]2CCCN2C[C@H](Cc2ccccc2)N2C[C@H](Cc3ccccc3)N(CCc3ccccc3)C(=O)C2=O)C1=O	.	.	.	.	9	.
COC(=O)NN=Cc1cn(Cc2ccccc2F)c2ccccc12	.	4	-1	0	.	.
O=C(Nc1ccccc1Cl)C(Cl)=C(Cl)S(=O)c1ccccc1 (stereo not given)	.	.	100*	101*	.	.
CCc1ccc(S(=O)(=O)NN=Cc2cn(CC(N)=O)c3ccccc23)cc1	.	-3	45	-6	.	.
CC(=O)N1CCN(c2ccc(NC(=S)NC(=O)c3ccccc3)cc2)CC1	0	9	93*	0	-19	i
COc1cc2c(cc1NC(=O)Nc1ccccc1)oc1ccccc12	?	9	84*	31	12	i
O=C1CCN(CCCc2ccccc2)CCN1C(CO)Cc1ccccc1 (stereo not given)	.	6	0	4	.	.
COc1ccc(Cl)cc1NC(=O)c1[nH]nc(OC)c1[N+](=O)[O-]	0	-7	-4	14	-14	i
CC(C)(C)OC(=O)CC1CC=CCC(CC(=O)NC(CO)Cc2ccccc2)C(=O)NCCOC1=O (stereo not given)	.	5	3	8	.	.
COc1ccc(-c2oc3ccccc3c2C#CC(C)(C)O)cc1	38*	8	18	-3	12	-1
O=C(Oc1cccc(C(=S)N2CCOCC2)c1)c1ccc([N+](=O)[O-])cc1[N+](=O)[O-]	44*	9	15	3	2	i
COC(=O)C1C(c2ccccc2)NC(=O)N(Cc2ccccc2)C1C (stereo not given)	.	3	-3	1	.	.
CC(CCC(C)C)=NNC(=O)COc1ccccc1-c1ccccc1	.	-5	10	6	.	.
Cc1ccc(SCCC(=O)N2CCCC2)cc1	42*	11	0	7	-9	i
Cn1cc(C=NNC(=O)c2ccc(C#N)cc2F)c2ccccc21	.	-4	4	1	.	.
SMILES	PfHsp40 yeast	Mtb hypoxia rep	Sa ugtP lethal	Sa RN4220 lethal	CCHF vOTU inh	Vc quorum ag
O=C(/C(=N/N=C/c1ccc(O)c(O)c1O)c1ccccc1)c1ccccc1	520*	.	.	.	3	0
C=CCNC(=S)N1CCN(c2cc3c(cc2F)c(=O)c(C(=O)O)cn3CC)CC1	0	6	99*	98*	-3	i
CCCCCCc1nnc(NC(=O)OCC)s1	0	45*	2	3	10	0
COc1ccc(-c2nnc(NC(=O)c3ccc([N+](=O)[O-])o3)o2)c(OC)c1	-1	.	96*	2	15	4
CC(c1ccc2c(c1)OCO2)n1c(=S)[nH]c2ccccc2c1=O (stereo not given)	75*	6	-44	-15	24	i
Cc1nnc(SCC(=O)NC(=O)NC(C)(C)C)n1N	52*	3	-1	4	-13	0
